Screens: PubChem, several laboratories
The list is not random: actives were taken first. Their share in the collection is about 4.7%.
LMP1 NFkB inh – EBV LMP1-driven NF-kappaB luciferase reporter inhibitors, primary screen, cell-based, luminescence, single point; LMP1-induced NF-kappaB luciferase reporter cells; inhibition, % at 12.5 µM; actives 0.69% (n = 350,000); AID 504558, 2011; in the data active = inhibition above about 41%
HSF-1 act – HSF-1 activators, primary screen, NIH3T3-HGL cells, MG132 stress, luminescence, single point; NIH3T3-HGL HSF-1 luciferase reporter, 8 h; 100% = twice DMSO control signal; activation, % at 9 µM; actives 1.7% (n = 300,000);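 active = mean replicate activation of at least 50% with a set share of replicates each reaching 50%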
TROY signal inh – inhibitors of TROY-driven NF-kB signaling, primary screen, Q293 LMP1-TROYcd cells, NF-kB luciferase, uHTS. Q293 LMP1-TROYcd NF-kB luciferase reporter, 4 h. inhibition, % at 10 µM. actives 0.98% (n = 360,000);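 active = compounds whose plate-normalised and pattern-corrected inhibition of the luciferase reporter signal at the single screening dose is 50% or more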
HSF1 inhib – HSF1 inhibitors in luciferase reporter cells, primary screen, cell-based, NIH3T3, luminescence | NIH3T3-HGL HSE-luciferase, MG132-induced, luminescence 8 h; active compounds read low | activity change, negative = inhibition, % at 7.5 µM (by protocol) | actives 0.77% (n = 300,000) | AID 2098, 2009;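 active = more than half of replicate wells show activity change below -50%, luminescence cut by over half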;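 also: luciferase reports HSF-1 transcriptional activity via heat shock element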
HSP90 refold inh – HSP90 inhibitors, primary screen, cell lysate, luminescence; Heat shock protein HSP 90 (rabbit reticulocyte lysate; luciferase refolding); Rabbit reticulocyte lysate, luciferase refolding luminescence, 3 h; inhibition, % at 5.6 µM; actives 0.91% (n = 290,000); AID 1789, 2009;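 active = inhibition above the screen-wide mean plus 3 SD, computed separately per campaign, cut at about 16% in these data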;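 also: inhibitors lower the luminescence because luciferase stays unfolded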
TWEAK Fn14 block – inhibitors of TWEAK-Fn14 signaling, primary screen, luciferase reporter cells, uHTS | TWEAK-stimulated Fn14 reporter cells, luciferase luminescence, 8 h | inhibition, % at 10 µM | actives 2% (n = 360,000) | AID 1159606, 2016; in the data active = inhibition above about 50%
HSP90 confirm – HSP90 inhibitors, confirmation, cell lysate, luminescence. shares compounds with HSP90 refold inh. rabbit reticulocyte lysate, luciferase refolding luminescence, 3 h. inhibition, % at 5.9 µM. actives 64% (n = 2,300). AID 1846, 2009; in the data active = inhibition above about 18%
luciferase ctr – firefly luciferase inhibitors, HSP90 counter-screen, confirmation, artefact control for HSP90 inhibitor project, biochemical, luminescence, triplicate. shares compounds with HSP90 refold inh. actives 48% (n = 2,300). inhibition, % at 5.9 µM. purified native firefly luciferase;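 active = inhibition above the mean inhibition of all tested sample wells plus 3 SD, cut at about 10% in these data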
Target sequence (P08659 whole entry, looked up): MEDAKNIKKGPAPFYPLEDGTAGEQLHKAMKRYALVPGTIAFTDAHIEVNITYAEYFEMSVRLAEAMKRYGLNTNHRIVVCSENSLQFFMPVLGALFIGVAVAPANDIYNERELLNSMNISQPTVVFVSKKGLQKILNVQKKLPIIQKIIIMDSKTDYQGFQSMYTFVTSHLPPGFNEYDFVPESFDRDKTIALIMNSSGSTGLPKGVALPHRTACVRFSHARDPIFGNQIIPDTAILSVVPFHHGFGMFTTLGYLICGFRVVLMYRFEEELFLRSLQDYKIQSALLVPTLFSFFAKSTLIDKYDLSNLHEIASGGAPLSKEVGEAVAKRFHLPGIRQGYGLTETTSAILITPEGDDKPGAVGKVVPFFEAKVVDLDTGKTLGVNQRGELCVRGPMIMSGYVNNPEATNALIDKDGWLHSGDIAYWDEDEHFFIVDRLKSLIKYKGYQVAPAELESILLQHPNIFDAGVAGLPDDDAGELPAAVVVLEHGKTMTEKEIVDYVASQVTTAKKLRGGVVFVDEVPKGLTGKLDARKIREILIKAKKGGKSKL
Each line names hits and unclear results; the compound was inactive in the other large screens (follow-up assays come after a bar, where shown).

COc1ccc(C(=O)OCC(=O)NC2CC2)cc1	none (no result: HSF-1 act, HSF1 inhib, HSP90 refold inh)
CC(C)(C)OC(=O)N1CCC[C@H]1C(=O)NCc1ccc(F)cc1F	none (no result: LMP1 NFkB inh, HSF-1 act, HSF1 inhib, HSP90 refold inh)
CCOc1ccc(C(=O)C(CN2CCOCC2)c2ccccc2)cc1 (stereo not given)	none
COc1ccc2[nH]c(=O)c(CN(Cc3nnnn3Cc3ccco3)C3CCCCC3)cc2c1	none
CCOC(=O)N1CCC(N2C(=O)c3ccccc3C2Nc2ccc3c(C)cc(=O)oc3c2)CC1 (stereo not given)	HSP90 refold inh 18 | HSP90 confirm inactive | luciferase ctr inactive
O=C1NC(=S)S/C1=C\c1cccc([N+](=O)[O-])c1	none (no result: HSF-1 act, HSF1 inhib, HSP90 refold inh)
N/C(=N\OC(=O)c1cccc(Br)c1)c1ccccn1	LMP1 NFkB inh 45, TROY signal inh 66, HSP90 refold inh 42, TWEAK Fn14 block 86 | HSP90 confirm 26 | luciferase ctr 74
CC(CNC(=O)CC[C@H]1O[C@@H](n2cnc3c(NC(=O)c4ccccc4)ncnc32)[C@H](O)[C@@H]1O)c1ccccc1 (stereo not given in full)	none (no result: LMP1 NFkB inh, HSF-1 act, HSF1 inhib, HSP90 refold inh)
O=C1NC[C@H](CCCCN2C[C@H](Cc3ccc(O)cc3)N(CC3CCCCC3)C(=O)C2=O)N(Cc2ccccc2)C1=O	none (no result: LMP1 NFkB inh, HSF-1 act, HSF1 inhib, HSP90 refold inh)
C(=C\c1ccc2ccccc2n1)/c1ccccc1	TROY signal inh 57, HSP90 refold inh 35, TWEAK Fn14 block 74 | HSP90 confirm 83 | luciferase ctr 77
CN1C(=O)Nc2cccc3cccc1c23	HSP90 refold inh 21 | HSP90 confirm inactive | luciferase ctr inactive
NC(=O)c1cccc(-c2ccnc3c2CC(C(=O)Nc2ccc(Cl)cc2)O3)c1 (stereo not given)	none (no result: LMP1 NFkB inh, HSF-1 act, HSF1 inhib, HSP90 refold inh)
CCOC(=O)N1CCC(NC(=O)CSCc2nc(-c3ccc(OCC)cc3)oc2C)CC1	none
O=C(CCN1C(=O)S/C(=C\c2ccc(Cl)cc2)C1=O)Nc1ccc(C(=O)O)cc1	none
COc1ccc(-c2nc3ccccc3nc2-c2ccccc2)cc1	none
O=C1OC(Nc2ccc(Cl)cn2)c2ccccc21 (stereo not given)	none
COc1ccc(-c2cn3cc(C(=O)NN)ccc3n2)cc1	HSP90 refold inh 43.3 | HSP90 confirm 24.1 | luciferase ctr inactive
Cc1ccc2oc(=O)c(/C=C(\O)c3cccs3)nc2c1	HSF-1 act 119, HSP90 refold inh 18 | HSP90 confirm 42 | luciferase ctr inactive
CN(C)c1cccc(C(=O)Nc2nc3ccccc3[nH]2)c1	LMP1 NFkB inh 44, HSP90 refold inh 25, TWEAK Fn14 block 61 | HSP90 confirm 56 | luciferase ctr 39
O=C(O)c1cccc(S(=O)(=O)Nc2ccc(-c3ccccc3)cc2)c1	none (no result: HSF-1 act, HSF1 inhib, HSP90 refold inh)
CCn1c(SCC(=O)Nc2nc(-c3ccc(C)cc3)cs2)nnc1-c1ccccc1	none
CN1NC(c2ccccc2)NN(C)C1=O	none (no result: LMP1 NFkB inh, HSF-1 act, HSF1 inhib, HSP90 refold inh)
Oc1c(C=Nc2ccccc2)sc2ccccc12	HSP90 refold inh 38.5, TWEAK Fn14 block 67.5 | HSP90 confirm 84.0 | luciferase ctr 80.0
CCCOc1cccc(C(=O)Nc2ccc3c(c2)OCCO3)c1	HSP90 refold inh 20.8 | HSP90 confirm 40.4 | luciferase ctr 24.6
O=C(O)c1cc(C(=O)O)cc(-c2ccc(/C=c3/sc4nc5ccccc5n4c3=O)o2)c1	none (no result: HSF-1 act, TROY signal inh, HSF1 inhib, TWEAK Fn14 block)
CCOC(=O)C1(C)CCCN(C(=O)c2cccc(C#N)c2)C1 (stereo not given)	none (no result: LMP1 NFkB inh, HSF-1 act, HSF1 inhib, HSP90 refold inh)
O=C(Cc1cccs1)Nc1cccc(-c2nnc(-c3ccco3)o2)c1	none
